Experimental data: ChEMBL document CHEMBL3988442, “University of Dundee, Small-Polar-MMV Screening Library” (2021)
The campaign covered roughly 48,000 compounds. About 13,000 (27%) showed an effect of 50% or more. Some of the results follow.

Test system: Wolbachia pipientis
Test: Anti-Wolbachia Cell-Based Screen
Type: functional
Design: scale not given: in the data most compounds retested in dose-response had high values
Conditions: 5 µM

Going from `Cn1cccc1C1CCCN1C(=O)NCCCn1cccn1` (stereo not given) to `Cn1cccc(NC(=O)NCCOCc2ccccc2)c1=O`, the “Percent Effect” value falls from -1.835% to -14.44%.

First: COc1ccc(NC(C)c2ccc(C#N)cc2)cc1N1CCCC1=O (stereo not given)
Second: COCCn1c(=O)n(Cc2ccccc2C)c2cc(C(=O)O)ccc21
The “Percent Effect” value of the first is higher: 11.24% for the first, -8.391% for the second.

Compared with `O=C(CN1CCSC2(CCCCC2)C1)NCC(F)(F)F`, `Cc1nc[nH]c1CN1CCN(C(=O)CCC(F)(F)F)[C@H]2CS(=O)(=O)C[C@H]21` is higher in “Percent Effect” value: -26.69% for the first, 0% for the second.

Going from `COCCc1noc(CN2CCN(CC(O)c3ccccc3)CC2)n1` (stereo not given) to `Cc1ncc(C)c(N2CCC(CCc3ccccc3)(C(=O)O)CC2)n1`, the “Percent Effect” value falls from 5.305% to 1.128%.

Going from `Cc1cc2c(cc1C(=O)N1CCC3(CC(=O)NC3=O)C1)OCCO2` (stereo not given) to `CN(C)CC1(O)CCCN(C(=O)c2ccccc2-n2cccn2)C1` (stereo not given), the “Percent Effect” value falls from -6.886% to -10.31%.

Going from `CN(CC1(O)CCN(c2ccnc3ccncc23)CC1)C(=O)CCN` to `Cc1cc(N2CCC(O)(CN(C)C(=O)CCN)CC2)c2cnccc2n1`, the “Percent Effect” value falls from 110.4% to 69.28%.

Going from `Cc1cc(N2CCCC(O)(CN(C)C)CC2)nc(-c2ccccc2)n1` (stereo not given) to `Cc1cc(N2CCC(CO)(CC3CCCCO3)CC2)c2ccccc2n1` (stereo not given), the “Percent Effect” value falls from 2.269% to -1.662%.

Going from `Cc1cnn(C2(C(=O)O)CCN(c3ccncc3F)CC2)c1` to `Cc1cnn(C2(C(=O)O)CCN(c3ccnc4cc(Cl)ccc34)CC2)c1`, the “Percent Effect” value falls from 13.66% to -21.78%.

Going from `Cc1ccc(CC(=O)N(C)CC2(O)CCN(c3ccccn3)C2)s1` (stereo not given) to `CN(CC1(O)CCCN(c2ccccn2)C1)C(=O)Cc1ccsc1` (stereo not given), the “Percent Effect” value falls from -7.019% to -7.252%.

Compared with `Cc1cc(N2CCC(O)(CN(C)C(=O)CCN)C2)c2cnccc2n1` (stereo not given), `Cc1cc(N2CCCC(O)(CN(C)C(=O)CCN)C2)c2cnccc2n1` (stereo not given) is lower in “Percent Effect” value: 98.27% for the first, 91.76% for the second.

Compared with `CC(NC(=O)Cc1ccccc1F)C(=O)N1CCS(=O)(=O)CC1` (stereo not given), `COc1ccc(NC(=O)CCC(C)C)c(N2CCN(C(C)=O)CC2)n1` is higher in “Percent Effect” value: -3.92% for the first, -1.669% for the second.

First: N#Cc1ccnc(N2CCC(NCCN3CCOCC3)CC2)c1
Second: O=C(CC1CCCC1)N1CCN(c2ccc(-n3cncn3)nn2)CC1
The “Percent Effect” value of the first is lower: -1.692% for the first, 17.68% for the second.

Compared with `CCC(=O)Nc1cc(Br)cnc1OCC(F)(F)F`, `O=C(NCc1ccncc1)c1nc2c(o1)CN(C(=O)c1cccnc1)C2.O=C(O)C(F)(F)F.O=C(O)C(F)(F)F` is higher in “Percent Effect” value: -13.83% for the first, 0.8995% for the second.

First: Cc1cc(N2CCC(O)(CN(C)C(=O)CCCN)C2)c2cnccc2n1 (stereo not given)
Second: Cc1ncc(CN(C)C(=O)Nc2ccc(CN3CCOC3=O)cc2)s1
The “Percent Effect” value of the first is higher: 106% for the first, 8.802% for the second.

Compared with `CCNc1ncnc2c1CN(C1CCCNCC1)C(=O)CN2C` (stereo not given), `CN1CC(=O)N(C2CCNCC2)Cc2c(NCC(C)(C)C)ncnc21` is lower in “Percent Effect” value: 112.3% for the first, 106.7% for the second.

Compared with `CN1CCCN(c2nc(C3CCCC3)nc3c2cnn3C)CC1`, `Cn1ncc2c(N3CCS(=O)(=O)CC3)nc(C3CCCC3)nc21` is lower in “Percent Effect” value: 2.389% for the first, -3.304% for the second.

Going from `CC(C)c1nc(N2CCC(N3CCSCC3)CC2)c2cnn(C)c2n1` to `CC(C)c1nc(N2CCC(N3CCCCCC3)CC2)c2cnn(C)c2n1`, the “Percent Effect” value falls from 102.9% to 83.71%.

Going from `CC(C)c1nc(N2CCC(N3CCCC(O)C3)CC2)c2cnn(C)c2n1` (stereo not given) to `CC(C)c1nc(N2CC(N3CCCCC3C)C2)c2cnn(C)c2n1` (stereo not given), the “Percent Effect” value falls from 109.7% to 11.15%.

Compared with `Cn1ncc2c(N3CCN4CCCCC4C3)nc(C3CCCC3)nc21` (stereo not given), `Cn1ncc2c(N3CC(N4CCCCC4)C3)nc(C3CCCC3)nc21` is lower in “Percent Effect” value: 111.9% for the first, 6.638% for the second.

Going from `Cn1ncc2c(N3CCC(CCO)CC3)nc(C(C)(C)C)nc21` to `CC(=O)NCCC1CCN(c2nc(C(C)(C)C)nc3c2cnn3C)CC1`, the “Percent Effect” value rises from -3.712% to -2.953%.

Going from `CC1CCCCN1C1CN(c2nc(C3CCCC3)nc3c2cnn3C)C1` (stereo not given) to `CC/C(C)=C/CCN1CCN(C)C2(CCNC(=O)CC2)C1` (stereo not given), the “Percent Effect” value falls from 0.03102% to -7.249%.

First: O=c1ccn(Cc2nc(-c3ccccc3F)cs2)c(=O)[nH]1
Second: CCn1c(C)cc(-c2csc(Cn3ccc(=O)[nH]c3=O)n2)c1C
The “Percent Effect” value of the first is higher: -9.097% for the first, -14.65% for the second.

Compared with `COc1cccc2c1OCC(C(=O)NCc1c(C)noc1C)C2` (stereo not given), `Cc1ccccc1COCCOCn1c(C)cc(=O)[nH]c1=O` is higher in “Percent Effect” value: -13.16% for the first, 116.8% for the second.

Compared with `Cc1cc(=O)[nH]c(=O)n1COCCOCc1ccccc1`, `Cc1cc(=O)[nH]c(=O)n1COCc1ccccc1` is lower in “Percent Effect” value: 87.63% for the first, 71.08% for the second.

First: Cc1ccc(S(=O)(=O)NC(=O)CCOCc2ccccc2)s1
Second: Cc1cc(=O)[nH]c(=O)n1Cc1ccccc1
The “Percent Effect” value of the first is higher: 4.537% for the first, -6.606% for the second.
